# Test results reported in the supplement of paper PMC10338343.
# ± gives the standard deviation. Over roughly 6,200 sequences, “pre-steady-state target cleavage rate” has its median near 0.29; the highest 2% begin near 2. For the sample, the highest values were picked, then their nearest neighbours and some sequences at random.
# System: MIWI (PIWIL1) piRISC loaded with piRNA #1 (30 nt)
# Assay: pre-steady-state target cleavage rate (min^-1); MIWI and MILI are mouse PIWI proteins and EfPiwi is from a freshwater sponge; tags in brackets are library labels; higher = faster piRNA-guided slicing of the target
# Details: guide: piRNA #1 5'p-UGAGGUAGUAGGUUGUAUAGUAUCCAGAGG; auxiliary factor: 500 nM mouse GTSF1
# Outline: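 The method was Cleave-'n-Seq, in which uncleaved targets from a transcribed, DNA-blocked target RNA library were sequenced after exposure to active affinity-purified piRISC carrying one synthetic guide, with or without GTSF1 partner protein. Reactions contained 0.1 nM library, 1 nM piRISC and, where present, 500 nM GTSF1 in HEPES–potassium acetate buffer at 33 °C for 0–8 or 0–960 min. Reads were normalised to depth and to weakly complementary targets, three trials were pooled, and k3 was capped at 0.0001 min^-1. The pre-steady-state cleavage rate came from a burst-and-steady-state fit.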
row,Sequence,pre-steady-state target cleavage rate
1,GCUCUGGAAACUAUACAACCUACUACCACA,1.42 ± 0.15
2,GGUCUGGAUACUAUACAACCUACUUACCUCA,1.23 ± 0.084
3,CCACUGGAUACUAUACAACCUACUACCUCA,1.8 ± 0.11
4,GCUCUCGAUACUAUACAACCUACUACCACA,2.17 ± 0.15
5,CCUCUGGAUACUAUACAACCUACUAUCUCA,1.09 ± 0.076
6,GGAGAGGAUACUAUAGAACCUACUUCCUCA,0.00722 ± 0.0046
7,GCUGACGAUACUAUACAACCUACUACCUCA,1.84 ± 0.1
8,GGACUGGAUACUAUACAACCUACUACCUCCA,2.19 ± 0.17
9,GGACUGGAUACUAUACAACCUAUUACCUCA,0.86 ± 0.075
10,CCUCAGGAUACUAUACAUCCUACUACCUCA,2.03 ± 0.12
11,GCCUGGAUACUAUACAACCUACUACCUCA,1.87 ± 0.11
12,CCUCUGGAUAAUAUACAACCUACUACCUCA,2.06 ± 0.12
13,GCUCUGGAUACUAUACAACCUCUACCUCA,0.00616 ± 0.003
14,GGUCUGCAUACUAUACAACCUACUACCUCA,1.71 ± 0.1
15,GGAGACCUAUCUAUACAACCUACUACCUGA,0.516 ± 0.057
16,GGUCUGGUUACUUUACAACCUACUACCUCA,1.69 ± 0.13
17,GGAGAGGAUACUAUGCAACCUACUACCUCA,1.62 ± 0.095
18,CCUAUGGAUACUAUACAACCUACUACCUCA,2.15 ± 0.12
19,GGAGUGGAUACUAUACCAACCUACUACCUCA,0.0192 ± 0.0054
20,GGAGUGGAUAGUAUACAACCUACUAGCUCA,0.0218 ± 0.0063
21,GGUCUGGUACUAUACAACCUACUACCUCA,1.73 ± 0.11
22,GCACUGGAUACUAUACAACCAACUACCUCA,0.167 ± 0.017
23,GGAGACCUAUGAUAAGUACCUACUACCUCA,< 0.0001
24,GCUUUGGAUACUAUACAACCUACUACCUCA,1.91 ± 0.11

row,Sequence,pre-steady-state target cleavage rate
1,GGUCUGGAUACUAUACAACGUUCUACCUCA,0.117 ± 0.014
2,CCUCAGGAUACUUUACAACCUACUACCUCA,2.1 ± 0.13
3,CCUCUGGAUACUAUACAACCUACUACUUCA,2.32 ± 0.16
4,GGAGAGAGAUACUAUACAACCUACUACCUCA,2.02 ± 0.12
5,GGAGACCUAACUAAACAACCUACUAGCUCA,0.0502 ± 0.019
6,GGAGACCUAUCUAUACUACCUACAACCUCA,0.0031 ± 0.0021
7,GGAGACCAUACUAAACAACCUACUACCUGA,0.604 ± 0.08
8,GGAGACGAUACAAUACAACCUACUUCCUCA,0.408 ± 0.056
9,GGAGACGAUACUAUACUAGCUACUACCUCA,0.579 ± 0.048
10,CCUCAUGGAUACUAUACAACCUACUACCUCA,2.31 ± 0.13
11,GGACUGGAUAACUAUACAACCUACUACCUCA,1.11 ± 0.087
12,GGAGUGGUUUCUAUACAACCUACUACCUCA,1.32 ± 0.081
13,GCUCUGGAUACUAUACAACCUACGACCUCA,1.22 ± 0.083
14,GCUCUCGAUACUAUACAACCUACUACCUCA,1.86 ± 0.11
15,GGAGACCAUACUUUACAACCUACUACCUCA,1.3 ± 0.087
16,GGUCUGCUUACUAUACAACCUACUACCUCA,1.74 ± 0.12
17,GCUCUGGAAACUAUUCAACCUACUACCUCA,1.68 ± 0.12
18,GCUCUCCUUACUAUACAACCUACUACCUCA,1.85 ± 0.12
19,CCUCUGGAUACUAUACAACCCUACUACCUCA,0.00658 ± 0.0036
20,GGAGAGGAUACUAUACAACCUACUACCUUA,1.28 ± 0.066
21,GCUCUGCAUACUAUACAACCUACUACCUCA,1.96 ± 0.11
22,GGAGACCUAUGAUAUGUACCAACAACCUCA,< 0.0001
23,GGUCUGGAUACGAUACAACCUACUACCUCA,1.79 ± 0.11
24,CCUCUGGAUACUAAACAACCUACUACGUCA,1.49 ± 0.087

row,Sequence,pre-steady-state target cleavage rate
1,GCUCUGGAUACUACACAACCUACUACCUCA,1.89 ± 0.095
2,CCGCUGGAUACUAUACAACCUACUACCUCA,1.88 ± 0.094
3,GGAGACGAAAGUAUACAACCUACUACCUCA,0.527 ± 0.062
4,GGAGACGAUUCAAUACAACCUACUACCUCA,0.502 ± 0.063
5,GGAGACCUAACUAUAGAACCUACUACCUGA,0.188 ± 0.066
6,GGAGACCAUACUAUACAACCUACCUACCUCA,1.06 ± 0.066
7,CCUCUGGAUACUAUACAACCUACUACCUA,1.52 ± 0.096
8,GCUCUGGAUACUAUGCAACCUACUACCUCA,1.84 ± 0.1
9,CCUCGGGAUACUAUACAACCUACUACCUCA,2.3 ± 0.16
10,CCUCUGGAUCCUAUACAACCUACUACCUCA,1.38 ± 0.14
11,GGAGUGGAUACUAUACAAGCUACUUCCUCA,0.374 ± 0.031
12,CUUCUGGAUACUAUACAACCUACUACCUCA,1.99 ± 0.11
13,CCUCUCGAUACUUUACAACCUACUACCUCA,2.13 ± 0.14
14,GGAGUGGAUACUUUACAACCUACUACCUCA,1.53 ± 0.086
15,GCUCCGGAUACUAUACAACCUACUACCUCA,1.81 ± 0.12
16,GGAGACCAUACUAUUCUACCUACUACCUCA,0.224 ± 0.035
17,CCUCAGGAUACUAUACAACCUACUAGCUCA,1.13 ± 0.056
18,GCUACUGGAUACUAUACAACCUACUACCUCA,2.14 ± 0.13
19,CUCUCUGGAUACUAUACAACCUACUACCUCA,2.1 ± 0.13
20,GCUCUGGAUACUAUACAACGUACUUCCUCA,0.486 ± 0.045
21,CCUCUGCAUACUAUACAACCUACUACCACA,2.37 ± 0.19
22,GGUCCUGGAUACUAUACAACCUACUACCUCA,1.97 ± 0.099
23,GGAGACGAUACUAUACAACCUACUACCUUA,1.35 ± 0.09
